# Assay results taken from PubChem BioAssay AID1625 (Sanford-Burnham Center for Chemical Genomics, 2009).
# Out of some 190,000 compounds screened, about 570 (0.3%) were called active.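 Rule for the calls: active = z-score above 3 at 5 µM with at least 500 cells counted in the well; inconclusive = wells under 500 cells, flagged as cytotoxic or low count; inactive = the rest.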 The sample as a whole holds a higher share of actives than the screen did.
# Assay: up-regulation of insulin promoter-GFP reporter – imaging, high-content screening, mouse beta cells (AID 1625);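 for cell count: total cells summed across four imaged fields per well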
# Conditions: MIN6 insulin promoter-GFP reporter, at 5 µM; cell count: measured here: cytotoxicity, nuclei count; z-score: stronger effect = higher value
Structure (SMILES),cell count,z-score
Cc1nn(-c2ccccc2)c(C)c1NC(=O)CCl,1030 cells,3.88 (active)
CCc1ccc(S(=O)(=O)Nc2ccc(C)c(NS(C)(=O)=O)c2)cc1,1030 cells,0.6 (inactive)
Cc1nn(-c2ccccc2)c(Cl)c1C(=O)Nc1ccccc1,1480 cells,-0.05 (inactive)
NNC(=O)c1oc2nc(-c3ccccc3)cc(-c3ccco3)c2c1N,1010 cells,1.58 (inactive)
CCOc1ccc(NC(=S)N2CCC(N(C)CC3CCCO3)CC2)cc1 (stereo not drawn),1410 cells,3.59 (active)
COc1cc2c(C(=O)N3CCN(C)CC3)c(CSc3ccccc3)n(C)c2cc1Br,1290 cells,-0.8 (inactive)
N/C(=N/O)c1cccn1Cc1ccccc1[N+](=O)[O-],1470 cells,0.02 (inactive)
CCCn1nc2cc(C(=O)NCc3ccccc3)ccc2c1OCC,1430 cells,4.73 (active)
Cc1ccc(C(=O)N/C(=C/c2cccs2)C(=O)N2CCCCC2)cc1,1270 cells,0.22 (inactive)
Cc1ccc(NC(=S)N2CCCC(c3ccccc3)=N2)cc1,1540 cells,-0.41 (inactive)
O=C(Nc1ccccc1)O/N=C1/CCCc2occc21,985 cells,-0.24 (inactive)
COc1ccc(OC)c(CNC(=O)c2cc(=O)[nH]c3ccc(S(=O)(=O)N4CCCC4)cc23)c1,1540 cells,-0.29 (inactive)
CC(C)c1nc(SCC(=O)NC(=O)NC(C)(C)C)n[nH]1,976 cells,-0.03 (inactive)
O=S(=O)(NCCc1csc(-c2ccccc2)n1)c1cccnc1,1020 cells,0.1 (inactive)
CCc1cc(C(=O)OC)c(NC(=O)CC2Sc3ccc(C(F)(F)F)cc3NC2=O)s1 (stereo not drawn),1330 cells,3.33 (active)
CCOc1c2ccc(C(=O)NCc3ccc4c(c3)OCO4)cc2nn1C,1870 cells,0.4 (inactive)
CCCN(CCC)CC(O)COc1ccccc1C(=O)Nc1ccccc1 (stereo not drawn),1020 cells,-0.54 (inactive)
Cc1ccc(-n2[nH]c(C)c(/C=N/NC(=O)c3cccc([N+](=O)[O-])c3)c2=O)cc1C,1370 cells,0.35 (inactive)
CCCS(=O)(=O)C(=C1Nc2ccccc2N1)S(=O)(=O)CCC,1240 cells,0.09 (inactive)
O=C(COC(=O)C12CC3CC(CC(O)(C3)C1)C2)NC12CC3CC(CC(C3)C1)C2,1360 cells,-1.25 (inactive)
CCCCNC(=O)c1onc(CSc2cccc(OC)c2)c1C(=O)O,1420 cells,-0.14 (inactive)
O=C(CNC(=O)c1ccccc1)NCC(=O)OCC(=O)c1ccccc1,1240 cells,-0.32 (inactive)
Nc1nnc(SCn2nnc3ccccc3c2=O)s1,1620 cells,0.07 (inactive)
COc1ccc(OC)c(-c2csc(NC(=O)C3=NNC(=O)CC3)n2)c1,1110 cells,1.47 (inactive)
Cc1c(C(=O)N2CCCc3ccccc32)sc2nc(-c3ccccc3)cn12,661 cells,1.22 (inactive)
Fc1ccc(/C=N/Nc2nc(-c3cccnc3)nc3ccccc23)cc1,1030 cells,-0.09 (inactive)
O=C(NCc1ccc(F)cc1)C1CCC(CNc2c(N3CCOCC3)c(=O)c2=O)CC1 (stereo not drawn),1000 cells,-0.88 (inactive)

Structure (SMILES),cell count,z-score
CSc1nc(-c2ccco2)nn1C(=O)c1ccccc1Cl,983 cells,-0.05 (inactive)
COc1ccc(Cc2nnc(NC(=O)Cc3cccs3)s2)cc1,1270 cells,3.48 (active)
Cc1ccc(OCC(=O)Nc2nnc(-c3ccco3)s2)cc1,1050 cells,-0.23 (inactive)
CC(C)(C)c1cc(C(=O)NCc2cccnc2)ccn1,1480 cells,4.34 (active)
CC(=O)Nc1nc(C)c(-c2csc(Nc3ccc(S(N)(=O)=O)cc3)n2)s1,1500 cells,-2.49 (inactive)
CCCCOc1ccc(CON(C(C)=O)C(C)=O)cc1Cl,1140 cells,-0.26 (inactive)
CC(C)CN(CC(C)C)CC(O)CN(c1ccccc1)S(=O)(=O)c1ccccc1[N+](=O)[O-] (stereo not drawn),1100 cells,-1.15 (inactive)
NS(=O)(=O)c1cccc(NC(=O)CSc2nc3ccccc3n2-c2ccccc2)c1,1570 cells,-0.28 (inactive)
CC1(C)CC(=O)C(C=NCCC2=CCCCC2)=C(O)C1,1030 cells,0.42 (inactive)
Cc1cccc(N(C)C(=O)c2cc3c(=O)[nH]c4ccc(C)cc4c3s2)c1,642 cells,-0.64 (inactive)
O=C(CCCN1C(=O)/C(=C/c2ccccc2)SC1=S)Nc1ccc(O)cc1,1550 cells,-0.31 (inactive)
CCc1nnc(NC(=O)Cc2cccs2)s1,1560 cells,0.7 (inactive)
O=S(=O)([N-]c1nc2ccccc2nc1-[n+]1ccc(Cc2ccccc2)cc1)c1ccc(Br)s1,1020 cells,-0.15 (inactive)
Cc1cc2nc(C(F)(F)F)cc(-c3cccs3)n2n1,1200 cells,-0.13 (inactive)
COc1ccccc1N1CCN(C(=O)CSc2ncnc3c2cnn3-c2ccc(C)c(C)c2)CC1,959 cells,-0.23 (inactive)
N#CCCCn1c(O)c(N=NC(=O)C(O)c2ccccc2)c2ccccc21 (stereo not drawn),1150 cells,0.15 (inactive)
CCOC(=O)C1=NN(c2ccc(Cl)cc2)/C(=C/C2=NCCc3cc(OC)c(OC)cc32)S1,1380 cells,0.35 (inactive)
CN(C)S(=O)(=O)c1cccc(-c2nn(-c3ccccc3)cc2/C=C2\SC(=S)N(CC(=O)O)C2=O)c1,1060 cells,-0.06 (inactive)
O=C(CSc1ccc(-c2ccccc2)nn1)NCC1CCCO1 (stereo not drawn),1230 cells,3.02 (active)
O=C1CC(c2ccccc2)CC(O)=C1C=NCCN1CCOCC1 (stereo not drawn),1300 cells,-0.21 (inactive)
O=C1N(c2ccccc2)C(=Nc2ccccc2)SC12CC2,1070 cells,-0.2 (inactive)
CCc1nnc(NC(=O)CCC(=O)NCc2ccccc2OC)s1,1600 cells,4.05 (active)
COc1ccc(OC)c(S(=O)(=O)NCCC(C)C)c1,1220 cells,-0.95 (inactive)
O=C(Nc1nnc(Cc2ccccc2)s1)c1cnccn1,1430 cells,0.26 (inactive)
CCN(CC)CCNCC(=O)Nc1ccc(Oc2ccccc2)cc1,919 cells,-0.39 (inactive)
CCN(CC)c1ccc(C(=O)N/N=C/c2ccc(N3CCOCC3)cc2)cc1,1830 cells,3.38 (active)
CC(C)(C)c1ccc(CCC2OCC(CN3CCOCC3)O2)cc1 (stereo not drawn),1070 cells,-0.91 (inactive)
